The list is not random: actives were taken first. Their share in the collection is about 1.3%.
PvdQ acylase: P. aeruginosa PvdQ acylase inhibition. purified PvdQ acylase, fluorescence plate reader. inhibition, % at 10 µM. 340,000 compounds, 0.063% hits; in the data active = inhibition above about 30%, passing the limit was not always enough;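 note: 0% = vehicle neutral wells and 100% = reference inhibitor wells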
HTR5A ag ctr: activates human HTR5A in OPRM1-OPRD1 agonist counter-screen | HTR5A agonist assay, luminescence, cell-based | 340,000 compounds, 0.61% hits | activation, % at 9.3 µM | P47898; in the data active = activation mostly above about 9.5%, no sharp cut-off; inactive = mostly below about 7.6%;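 note: 0% = cells with vehicle only and 100% = reference agonist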
Target sequence (P47898 whole entry, looked up): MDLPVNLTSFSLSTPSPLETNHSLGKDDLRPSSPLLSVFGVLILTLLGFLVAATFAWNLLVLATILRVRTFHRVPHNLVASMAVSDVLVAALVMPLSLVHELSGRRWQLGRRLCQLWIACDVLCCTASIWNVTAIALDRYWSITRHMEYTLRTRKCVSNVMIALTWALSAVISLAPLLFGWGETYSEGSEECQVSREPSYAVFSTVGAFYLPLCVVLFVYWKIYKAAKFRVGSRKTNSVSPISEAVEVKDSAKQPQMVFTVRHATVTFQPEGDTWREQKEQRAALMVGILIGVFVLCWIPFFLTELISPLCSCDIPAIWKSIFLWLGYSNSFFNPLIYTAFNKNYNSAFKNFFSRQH
MOR-DOR ag-1: OPRM1-OPRD1 heterodimerization agonism; activation, % at 9.3 µM; cells, luminescence; 340,000 compounds, 0.3% hits; P35372+P41143;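 note: 0% = vehicle-treated cells and 100% = reference agonist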
CR mimetic SO: yeast age-related superoxide inhibition as caloric restriction mimetic. S. cerevisiae aged cells, superoxide DHE fluorescence; active compounds read low. AID 2690. superoxide response (% of plate mean), % at 10 µM. 330,000 compounds, 0.18% hits;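 active = superoxide response under a set limit, about three screen SD below normal, cut at about 65% in these data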;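 note: yeast aged for seven days with compound at 30 °C before DHE staining; 100% = average MFI of all compound-treated wells on the plate with controls excluded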
MOR-DOR inv ag: inverse agonist of human OPRM1-OPRD1 heterodimerization; 340,000 compounds, 0.21% hits; inhibition, % at 9.3 µM; cell-based MOR-DOR heterodimer luminescence, inverse agonism; P35372+P41143; in the data active = inhibition above about 22%, passing the limit was not always enough;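 note: 0% = cells with DMSO and 100% = wells without cells with DMSO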
HTR5A inv ctr: HTR5A inverse agonism, opioid heterodimer counter-screen; P47898; HTR5A cell line, luminescence; inhibition, % at 9.3 µM; 340,000 compounds, 0.083% hits; in the data active = inhibition mostly above about 23%, no sharp cut-off; inactive = mostly below about 18%;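 note: 0% = cells with DMSO and 100% = no-cell wells with DMSO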
MOR-DOR ag-2: counter-screen for HTR5A agonists: OPRM1-OPRD1 heterodimerization agonism | shares compounds with HTR5A ag ctr | U2OS counter-screen cells, complementation luminescence, 3 h | activation, % at 9.3 µM | 800 compounds, 13% hits | AID 504913
HTR5A ag confirm: HTR5A (human) agonism, confirmation; shares compounds with HTR5A ag ctr; HTR5A agonist cell assay, luminescence; activation, % at 9.3 µM; 800 compounds, 17% hits; AID 504915; in the data active = activation above about 17%;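 note: 0% = cells with vehicle only and 100% = full reference agonist response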
* hit, by the source's call; nt = not tested or not shown. Cut-off read from the data, not from the text of the source, unless noted: active = activation above about 18%; inactive = the rest.

SMILES	PvdQ acylase	HTR5A ag ctr	MOR-DOR ag-1	CR mimetic SO	MOR-DOR inv ag	HTR5A inv ctr	MOR-DOR ag-2	HTR5A ag confirm
O=C(COc1cccc2ccccc12)Nc1ccc(Cl)cc1C(=O)O	-0.1	44.9*	-1.6	111.6	8.9	-133.6	2.0	46.0*
CCCN(CC(=O)Nc1ccc(F)c(F)c1F)C(=O)c1cc([N+](=O)[O-])ccc1N1CCOCC1	-9.1	6.2	-3.7	97.8	19.7	-9.9	nt	nt
COc1ccc(C(=O)N[C@H](C(=O)NCCCSc2ccccc2)C(C)C)cc1	4.8	-1.0	-1.8	106.5	9.2	4.3	nt	nt
Oc1cccc2ccc(Nc3ccccn3)nc12	-9.2	15.5*	0.5	72.0	-2.5	21.6	-2.5	9.0
Cc1ccc2nc(N(CCN(C)C)C(=O)/C=C/c3cccs3)sc2c1	-0.3	0.7	8.7	89.7	-58.5	-8.8	nt	nt
COc1ccc(C(=O)NCc2nnc(SCC(=O)c3ccccc3)n2C)cc1OC	-14.5	2.2	-0.4	97.0	2.3	7.1	nt	nt
COc1cccc(NC(=O)CSCC(=O)Nc2ccccc2)c1	2.4	-3.1	-1.9	118.0	7.8	-5.9	nt	nt
CCC(=O)c1ccc(OCC(=O)OC(C)C(=O)NCc2ccc3c(c2)OCO3)cc1 (stereo unspecified)	-1.5	3.0	1.5	108.6	-8.4	-7.6	nt	nt
CCN(c1cccc(C)c1)S(=O)(=O)c1ccc2c(c1)CCCN2C(C)=O	-1.4	1.4	-1.0	94.5	5.4	-17.5	nt	nt
Nc1ncnc2nc(N3CCN(C(=O)c4ccccc4)CC3)[nH]c12	-13.3	18.6*	-3.0	98.3	17.1	-47.1	-0.4	-0.7
Cc1coc2cc3oc(=O)c(CCC(=O)N4C[C@H]5C[C@@H](C4)c4cccc(=O)n4C5)c(C)c3cc12	-1.1	25.9*	-2.0	83.8	10.3	-9.5	1.4	50.9*
O=C(CCN1C(=O)c2ccccc2S1(=O)=O)Nc1ccc(C(=O)O)cc1	-10.5	0.0	-1.8	104.5	9.7	11.4	nt	nt
O=C(COC(=O)/C=C/c1ccc(C(F)(F)F)cc1)NC(=O)NCc1ccco1	4.1	19.6*	0.6	98.1	-2.3	-47.7	119.4*	0.9
C=C1CC2(CC(c3ccccc3)OC(c3ccccc3)C2)OC1=O (stereo unspecified)	-8.8	6.8	0.3	nt	-1.2	-25.9	nt	nt
O=C(COc1ccc([N+](=O)[O-])cc1)Nc1ccc2c(c1)CCC2	-6.2	2.1	2.6	102.8	-9.8	1.9	nt	nt
CCCCCc1ccc(C(=O)CCCC)c(=S)[nH]1	-6.4	29.4*	-1.6	98.5	7.3	-130.0	5.8	12.6
N=C1S/C(=C\c2ccc(O)cc2)C(=O)N1c1ccc(F)cc1	0.9	15.2*	7.7	88.2	-40.5	-42.6	7.4	10.2
COc1cccc(-n2nc(C(N)=O)c(O)cc2=O)c1	23.9	1.9	-2.4	94.7	13.7	-5.4	nt	nt
Cc1c(CCOC(=O)C23CC4CC(CC(C)(C4)C2)C3)sc[n+]1CC(=O)c1ccccc1	-11.1	1.6	-1.0	102.6	5.2	-4.6	nt	nt
CC1CN(C(=O)COC(=O)/C=C/c2ccc(C(F)(F)F)cc2)CC(C)O1 (stereo unspecified)	-13.3	6.8	-1.4	106.8	6.0	-16.8	nt	nt
COc1ccc(C(CNC(=O)C2CC2)N(C)C)cc1 (stereo unspecified)	-0.3	-4.9	-0.9	88.2	3.6	12.5	nt	nt

Bioassay records as filed in PubChem.
